Screening results: PubChem BioAssay, several laboratories
CatB inh = human cathepsin B inhibition; AID 453; 0.1% of 63,000 active; P07858; inhibition, %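 (tested at 10 µM)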; purified cathepsin B, fluorogenic substrate, fluorescence; in the data active = inhibition above about 21%;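 note: 0% = enzyme with no compound and 100% = no enzyme blank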
CatS inh = human cathepsin S inhibition; inhibition, %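 (tested at 5 µM per compound within 10-compound mixtures)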; AID 501; recombinant cathepsin S, AMC dipeptide fluorescence, pooled mixtures; P25774; 0.06% of 62,000 active; in the data active = inhibition above about 32%, passing the limit was not always enough;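 note: 0% = enzyme without compound and 100% = blank without enzyme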
CatB mixtures = inhibitors of human cathepsin B in compound mixtures; inhibition, %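 (ten-compound pools at 5 µM per compound and 50 µM total)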; AID 488; P07858; Purified cathepsin B, AMC dipeptide fluorescence; 0.06% of 62,000 active; in the data active = inhibition above about 22%, passing the limit was not always enough;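 note: 0% = enzyme without compound and 100% = no enzyme blank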
Her2 expr inh = inhibitors of human Her2 kinase expression; AID 645; SKBR-3 HER2 protein level, AlphaScreen, 18-24 h; active compounds read low; P04626; HER2 level % of control, % at 10 µM; 0.69% of 65,000 active;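 active = HER2 level under 5% of the carrier-only control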;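 note: 100% = DMSO carrier and 0% = 500 nM PU-H71 HSP90 inhibitor; lower value means stronger loss of Her2 protein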
Target sequence (P04626 whole entry, looked up): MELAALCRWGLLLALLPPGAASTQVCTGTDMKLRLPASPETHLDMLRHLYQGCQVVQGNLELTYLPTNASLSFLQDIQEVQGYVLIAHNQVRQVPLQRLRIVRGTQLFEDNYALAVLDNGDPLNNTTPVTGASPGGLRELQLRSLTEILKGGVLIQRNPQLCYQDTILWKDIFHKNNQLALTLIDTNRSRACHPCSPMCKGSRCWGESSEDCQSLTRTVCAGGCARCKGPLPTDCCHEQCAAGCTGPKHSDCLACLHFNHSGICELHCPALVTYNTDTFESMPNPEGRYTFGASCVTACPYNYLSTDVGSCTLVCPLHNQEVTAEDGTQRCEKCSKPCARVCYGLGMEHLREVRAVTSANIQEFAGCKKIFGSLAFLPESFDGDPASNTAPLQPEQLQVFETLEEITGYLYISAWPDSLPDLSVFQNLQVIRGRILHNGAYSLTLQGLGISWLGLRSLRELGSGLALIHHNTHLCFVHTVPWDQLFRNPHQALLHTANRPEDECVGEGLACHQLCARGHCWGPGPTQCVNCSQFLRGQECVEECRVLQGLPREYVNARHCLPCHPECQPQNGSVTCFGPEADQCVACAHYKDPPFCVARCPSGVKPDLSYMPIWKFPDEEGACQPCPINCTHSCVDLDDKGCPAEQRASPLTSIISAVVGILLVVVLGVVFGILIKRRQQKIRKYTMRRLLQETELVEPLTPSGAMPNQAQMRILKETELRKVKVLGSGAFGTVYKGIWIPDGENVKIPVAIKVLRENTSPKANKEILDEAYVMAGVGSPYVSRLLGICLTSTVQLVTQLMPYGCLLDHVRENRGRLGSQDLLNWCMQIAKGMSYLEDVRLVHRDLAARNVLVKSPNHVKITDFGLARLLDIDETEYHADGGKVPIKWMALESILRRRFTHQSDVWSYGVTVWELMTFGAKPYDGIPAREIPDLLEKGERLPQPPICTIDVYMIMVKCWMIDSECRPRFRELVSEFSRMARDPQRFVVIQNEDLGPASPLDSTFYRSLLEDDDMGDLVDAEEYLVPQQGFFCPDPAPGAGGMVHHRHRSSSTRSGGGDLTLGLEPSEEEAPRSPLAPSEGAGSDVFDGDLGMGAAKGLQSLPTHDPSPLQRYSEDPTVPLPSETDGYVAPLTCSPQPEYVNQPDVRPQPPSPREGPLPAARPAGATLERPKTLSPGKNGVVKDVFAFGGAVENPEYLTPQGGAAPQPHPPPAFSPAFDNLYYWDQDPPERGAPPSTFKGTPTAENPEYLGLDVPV
CatL inh = inhibitors of human cathepsin L | P07711 | purified cathepsin L, fluorogenic substrate, fluorescence | inhibition, %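 (tested at 10 µM)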 | 0.17% of 58,000 active | AID 460; in the data active = inhibition above about 45%;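 note: 0% = enzyme with no compound and 100% = no enzyme blank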
SK-BR-3 tox 24h = SK-BR-3 proliferation inhibitors; AID 847; 0.47% of 41,000 active; SK-BR-3 viability, CellTiter-Glo ATP luminescence, 24 h; active compounds read low; viability, % at 10 µM;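 active = viability at or below the median of all test compounds minus 3 SD, in both replicates if run twice, cut at about 45% in these data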;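 note: 100% = median untreated cell wells and 0% = median positive control drug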
* = called active by the depositor; / = not tested or not shown. Only some compounds are listed: those with a hit (about 1.1% of all), similar ones and a draw of the others.

SMILES | CatB inh | CatS inh | CatB mixtures | Her2 expr inh | CatL inh | SK-BR-3 tox 24h
COCCCN1C(=O)C(=O)/C(=C(/O)c2ccc(OCC(C)C)cc2)C1c1cccnc1 (stereo unspecified) | -1.3 | 3.3 | 2.1 | -20.8* | 0.1 | 78.0
Cn1c(C(=O)NCCN2CCN(Cc3ccccc3)CC2)cc2c(=O)n(C)c3ccccc3c21 | 1.1 | 57.8* | -0.5 | 96.6 | 19.7 | /
COc1ccc(C(=O)C(CN2CCCC2)c2ccccc2)cc1 (stereo unspecified) | -5.1 | / | / | -6.9* | -5.6 | 115.1
COC(=O)COc1ccc(S(=O)(=O)Nc2ccc3c(c2)OCO3)cc1 | 1.6 | -2.9 | 7.1 | -11.0* | -6.3 | 119.5
Cn1c(CN2CCOCC2)c(C#N)c2ccccc21 | -4.8 | 6.5 | 2.1 | 103.6 | 2.5 | 87.7
O=C(CSC1=NCCS1)Nc1nc2c(s1)CCCC2 | 1.6 | 0.1 | 0.9 | 65.7 | -0.8 | 42.5*
CCN(CCNC(=O)C1CCCN(Cc2nc(-c3ccc(OC)cc3)oc2C)C1)c1ccccc1 (stereo unspecified) | 3.7 | 2.1 | 4.8 | 80.0 | 8.4 | /
Cc1cc(C)cc(N(CC(=O)NCc2ccco2)S(=O)(=O)c2c(C)noc2C)c1 | 2.6 | 11.0 | 5.0 | 97.8 | / | /
COc1ccc(OC)c(NC(=O)CN(c2ccc(OC)c(Cl)c2)S(C)(=O)=O)c1 | 5.2 | -2.7 | -1.1 | 94.8 | / | 36.4*
Cc1cc(C)c2c(=O)n(CC(=O)NCCCN3CCN(c4ccccc4F)CC3)sc2n1 | 3.5 | 6.4 | 6.9 | 45.8 | 65.2* | /
O=S(=O)(CC(CN1CCCC1)N1CCCC1)c1ccc2ccccc2c1 (stereo unspecified) | -2.2 | 6.5 | -1.4 | -12.8* | -5.2 | 95.8
CC(C)C(=O)Nc1cc(=O)[nH]c2ncnn12 | -1.3 | -0.9 | -6.7 | 74.0 | 1.2 | 72.2
c1cncc(-c2nnc(-c3cccnc3)nn2)c1 | 1.0 | -3.1 | 4.0 | 55.1 | 2.8 | 35.3*
CCn1c(C(=O)NCc2cccnc2)cc2sc(Cl)cc21 | 2.3 | -0.6 | 1.9 | 91.7 | -2.1 | /
COc1ccc(C2C(C(=O)Nc3ccccn3)=C(C)Nc3ncnn32)c(OC)c1 (stereo unspecified) | 3.0 | -4.4 | 1.4 | 131.6 | 9.1 | /
COC(=O)c1sc(NC(=O)Cc2cccs2)nc1C | -2.0 | 10.3 | -1.6 | 95.3 | 1.4 | 88.5
CCCc1cc(C(=O)Cc2ccc(F)cc2)c(O)cc1O | 0.9 | / | / | -11.6* | 2.0 | 16.2*
O=C1CCCN1CC(CN1CCOCC1)Sc1nc2ccccc2c(=O)n1-c1ccccc1 (stereo unspecified) | 0.0 | 0.5 | 2.5 | 94.6 | / | 103.3
Cc1oc(-c2cccc(Cl)c2)nc1CN1CCC(C(=O)NCc2cccnc2)CC1 | 1.5 | -1.6 | 1.9 | 101.5 | -0.1 | /
Cc1ccccc1-c1nc(CN2CCC(C(=O)NCCC3=CCCCC3)CC2)c(C)o1 | 0.8 | 0.2 | 3.7 | -16.4* | 4.3 | /
COc1ccccc1C(=O)N1CCN(C(=O)c2ccncc2)CC1 | 1.2 | -1.7 | 26.2 | 77.0 | 0.3 | /
Nc1nnc(-c2cccnc2)s1 | -1.1 | -16.2 | -1.8 | 82.8 | -0.1 | /
O=C(C1CCCN(S(=O)(=O)c2ccccc2)C1)N1CCCc2ccccc21 (stereo unspecified) | -3.0 | -6.1 | -1.0 | 92.4 | / | /
OCCCc1nc2n(n1)C(c1ccccc1)C=C(c1ccc(F)cc1)N2 (stereo unspecified) | / | / | / | -30.0* | / | 98.1
O=C(O)CCC(=O)Nc1nnc(C(F)(F)F)s1 | 5.8 | 7.4 | 3.5 | 105.2 | 4.3 | 40.4*
SMILES | CatB inh | CatS inh | CatB mixtures | Her2 expr inh | CatL inh | SK-BR-3 tox 24h
Cc1onc(-c2c(F)cccc2Cl)c1C(=O)OCn1nnc2ccccc2c1=O | / | / | / | 72.5 | / | /
COC(=O)c1sc(S(=O)(=O)N2CCN(c3ccccc3)CC2)c(C(=O)OC)c1C | -11.2 | 17.7 | 6.6 | -29.9* | 7.2 | 91.1
Cc1ccc2c(c1)-c1c(cnn1CC(=O)N(CCC#N)c1ccccc1)CO2 | -2.9 | -0.6 | -1.8 | 96.9 | / | /
Cn1c(C(C#N)C(=O)c2ccco2)nc2ccccc21 (stereo unspecified) | 5.5 | 9.7 | 4.4 | -11.7* | 34.3 | 129.4
O=C1COc2ccc3ccccc3c2CN1 | -2.0 | -4.8 | -3.6 | 118.8 | -5.6 | /
CCN(CCNC(=O)C1CCN(Cc2nc(-c3cccc(Cl)c3)oc2C)CC1)c1ccccc1 | 0.9 | -18.3 | -3.1 | -12.7* | 0.4 | /
Cn1c(C(=O)NCCCN2CCOCC2)cc2c(=O)n(C)c3ccccc3c21 | -4.8 | 47.3* | 1.9 | 89.1 | 10.4 | /
CC(C)Cc1cc(C(=O)NCCCN2CCOCC2)no1 | -3.9 | 4.1 | 6.8 | 106.0 | / | /
Cc1occc1C(=O)N1CCN(C(=O)C2CCCO2)CC1 (stereo unspecified) | -2.6 | -3.1 | 1.5 | 72.8 | -4.4 | 75.5
Clc1ccc(CSC2=NCCCN2)cc1Cl | -0.6 | 3.5 | 3.3 | -16.6* | 5.7 | /
Cc1ccc(S(=O)(=O)Nc2ccc(Br)cc2/C=N/n2cnnc2)cc1 | -0.8 | -1.1 | -0.6 | 77.8 | 6.3 | /
Nc1ccc2ncccc2c1 | 2.9 | 1.6 | 1.6 | 128.3 | 9.8 | 99.7
COc1ccc(-c2cc(C(F)(F)F)nc(SCC(=O)Nc3cc(C)on3)n2)cc1 | -0.2 | 6.0 | -0.3 | 59.8 | 28.7 | 73.4
O=C(c1ccc(Cl)c(F)c1F)N1CCCC1 | 2.0 | 33.4 | 5.7 | 105.0 | 1.2 | 103.9
CCCn1cnc2c(c1=O)c1nc3ccccc3nc1n2CCC1=CCCCC1 | -3.9 | 8.1 | 0.6 | 102.2 | -7.3 | 95.0
COc1ccc(C(=O)c2no[n+]([O-])c2C(=O)c2ccc(OC)cc2)cc1 | 31.0* | 8.4 | 37.0* | -22.0* | 27.6 | 75.5
COc1ccc(CCNC(=O)Cn2c(-c3nonc3N)nc3ccccc32)cc1OC | 14.1 | -6.6 | 12.4 | 90.3 | 10.2 | 82.7
COC(=O)COc1ccc(S(=O)(=O)Nc2ccc3c(c2)OCO3)cc1Cl | -2.0 | -19.6 | -2.0 | 95.6 | 5.2 | 108.6
O=C(O)CC1SC(=Nc2ccccc2)N(c2ccccc2)C1=O (stereo unspecified) | 5.5 | -3.1 | 2.6 | / | / | 84.2
CCOc1ccc(CCNC(=O)Cn2c(-c3nonc3N)nc3ccccc32)cc1OCC | 64.5* | 3.2 | 51.0* | 95.0 | 51.7* | 53.3
CCCCOc1ccccc1NC(=O)Cn1c(-c2nonc2N)nc2ccccc21 | 53.7* | -6.6 | -3.2 | 86.7 | 60.0* | 73.6
O=C(Nc1cccc2c1CCCC2)c1ccc(Br)o1 | -6.8 | 3.4 | 5.0 | 92.6 | 20.4 | 98.1
CCC(=O)c1cn(CC(=O)NCc2cccnc2)c2ccccc12 | 3.7 | 5.9 | -0.7 | 87.3 | 12.3 | 92.3
CCc1nnc(NC(=O)c2ccc(S(=O)(=O)N(CCOC)CCOC)cc2)o1 | -3.1 | 5.1 | 7.2 | 132.8 | 13.0 | 35.0*
CCOC(=O)C(C(=O)OCC)c1cc(Br)c2noc3c2c1C(=O)c1ccccc1-3 | -1.4 | 4.5 | -1.2 | -5.2* | / | 25.8*
C=CCn1c(O)c(CN2CCOCC2)c(C)c(C#N)c1=O | -2.7 | 4.1 | -1.4 | 89.6 | 103.4* | 85.0
